# Results: PubChem BioAssay (NCATS)
# Results filed as inconclusive are left out. Entries that show only a call come without a potency. A number with no mark means an inactive call. Active and inactive are the calls of the source. Calls come from the whole dose curve; as a rule, active = well fitted curve in the direction sought with a large enough effect; inconclusive = small, poorly fitted or top-dose-only effect, or another doubt; inactive = no such curve, though single readings can be large; an effect the other way counts as inactive or inconclusive. Where a SMILES comes first, the peptide text is derived from it. The star is where a group is joined. Cbz = O=C(OCc1ccccc1)*; CH2Cl = ClC*
# What was measured:
# CASKI = assay: Primary qHTS to identify gynecologic anti-cancer compounds using libraries of approved drugs and bioactive compounds (AID 1345084); conditions: Gynecologic cancer cell panel viability, ATPlite luminescence, 48 h; series mostly up to 57.5 µM; note: nearly all actives have a fitted effect of over 55% in size
# How it was run: (§1)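 Cell viability after 48 h drug treatment, ATPlite luminescence readout; five doses.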
# HeLa = assay: as above; conditions: Gynecologic cancer cell panel viability, ATPlite luminescence, 48 h; series mostly up to 57.5 µM
# How it was run: as §1
# JEG-3 = assay: as above; conditions: Gynecologic cancer cell panel viability, ATPlite luminescence, 48 h; series mostly up to 57.5 µM
# How it was run: as §1
# Tov112D = assay: as above; conditions: Gynecologic cancer cell panel viability, ATPlite luminescence, 48 h; series mostly up to 57.5 µM
# How it was run: as §1
# PA-1 = assay: as above; conditions: Gynecologic cancer cell panel viability, ATPlite luminescence, 48 h; series mostly up to 57.5 µM
# How it was run: as §1
# Tov-21-G = assay: as above; conditions: Gynecologic cancer cell panel viability, ATPlite luminescence, 48 h; series mostly up to 57.5 µM
# How it was run: as §1
# Hek293T = assay: as above; conditions: Gynecologic cancer cell panel viability, ATPlite luminescence, 48 h, control line for the selectivity index; series mostly up to 57.5 µM
# How it was run: as §1
# SKOV3 = assay: as above; conditions: Gynecologic cancer cell panel viability, ATPlite luminescence, 48 h; series mostly up to 57.5 µM
# How it was run: as §1
# Es-2 = assay: as above; conditions: Gynecologic cancer cell panel viability, ATPlite luminescence, 48 h; series mostly up to 57.5 µM
# How it was run: as §1
# OV90 = assay: as above; conditions: Gynecologic cancer cell panel viability, ATPlite luminescence, 48 h; series mostly up to 57.5 µM
# How it was run: as §1
# [1] = qHTS assay to identify inhibitors of the type 1 interferon - major histocompatibility complex class I in skeletal muscle: Counter screen cell viability and HiBit confirmation (AID 1347412); conditions: iHSKM muscle cells + IFN-b, HiBiT or CellTiter-Glo, 24 h, Viability; note: nearly all actives have a fitted effect of over 60% in size
# How it was run: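 HLA-B*08:01–HiBiT knock-in immortalized human myoblasts (C25cl48) stimulated with 4.0 ng/ml human IFN-beta and dosed with compound in a 12-point 1:3 titration (top final 46 uM). After 24 hrs at 37 C, HiBiT lytic luminescence or CellTiter Glo ATP read out.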
# Potency is the fitted concentration of half-maximal effect.
compound,measurement,setting,value
Cc1ccc(NC(=O)C(C)C)cc1C1CCN(Cc2ccc(Oc3ccc(F)c(F)c3)cc2)CC1,Potency,CASKI,inactive
same,Potency,HeLa,inactive
same,Potency,JEG-3,inactive
same,Potency,Tov112D,inactive
COc1cc(-n2cnc3cc(-c4ccc(Cl)cc4)sc3c2=O)ccc1OCCN1CCCC1,Potency,HeLa,inactive
same,Potency,JEG-3,inactive
same,Potency,PA-1,22.4 µM (active)
same,Potency,Tov-21-G,inactive
COc1c(C)cnc(Cn2cc(C#CCC(C)(C)O)c3c(Cl)nc(N)nc32)c1C,Potency,HeLa,inactive
same,Potency,Hek293T,0.282 µM (active)
same,Potency,PA-1,0.282 µM (active)
same,Potency,SKOV3,0.251 µM (active)
c1ccc(-c2cnn3cc(-c4ccc(OCCN5CCOCC5)cc4)cnc23)cc1,Potency,CASKI,inactive
same,Potency,HeLa,inactive
same,Potency,JEG-3,inactive
same,Potency,SKOV3,15.8 µM (active)
same,Potency,Tov-21-G,inactive
CCN(Cc1cc(Nc2nc(C)cn3c(-c4cn[nH]c4)cnc23)sn1)C(C)(C)CO,Potency,Es-2,3.16 µM (active)
same,Potency,Hek293T,3.55 µM (active)
same,Potency,Tov-21-G,0.355 µM (active)
CN1CCN(Cc2ccc(NC(=O)Cc3ccc(Oc4cc(NC(=O)C5CC5)ncn4)cc3)cc2C(F)(F)F)CC1,Potency,Es-2,7.94 µM (active)
same,Potency,HeLa,7.08 µM (active)
same,Potency,OV90,4.47 µM (active)
same,Potency,PA-1,5.62 µM (active)
same,Potency,Tov-21-G,6.31 µM (active)
same,Potency,Tov112D,5.62 µM (active)
COCCNCc1ccc(-c2cc3nccc(Oc4ccc(NC(=O)C5(C(=O)Nc6ccc(F)cc6)CC5)cc4F)c3s2)nc1,Potency,Es-2,inactive
same,Potency,[1],31.3 µM (active)
Fc1ccc2[nH]ccc2c1-c1nc(N2CCOCC2)c2sc(CN3CCN(CC4CC4)CC3)cc2n1,Potency,Es-2,inactive
same,Potency,HeLa,inactive
same,Potency,JEG-3,20 µM (active)
same,Potency,Tov-21-G,inactive
same,Potency,Tov112D,inactive
CC(C)C[C@H](NC(=O)CNC(=O)OCc1ccccc1)C(=O)N[C@@H](Cc1ccccc1)C(=O)CCl (Cbz-Gly-Leu-Phe-CH2Cl),Potency,CASKI,inactive
same,Potency,HeLa,inactive
same,Potency,OV90,inactive
CCNC(=O)Nc1ccc(-c2nc3c(c(N4CCOCC4C)n2)CCN(C2COC2)C3)cc1 (configuration not stated),Potency,CASKI,inactive
same,Potency,HeLa,inactive
same,Potency,Hek293T,2.82 µM (active)
same,Potency,JEG-3,inactive
same,Potency,PA-1,2.24 µM (active)
C=C[C@@]1(C)C=C2C(=O)C(O)=C3[C@](C)(C(=O)O)CC[C@@H]4C[C@]34[C@]2(O)C(=O)C1,Potency,Es-2,10 µM (active)
same,Potency,HeLa,inactive
same,Potency,Hek293T,11.2 µM (active)
same,Potency,PA-1,11.2 µM (active)
same,Potency,Tov-21-G,11.2 µM (active)
C=CC(=O)Nc1ccc2ncnc(Nc3cccc(Br)c3)c2c1,Potency,HeLa,inactive
same,Potency,Hek293T,inactive
same,Potency,OV90,inactive
same,Potency,Tov-21-G,10 µM (active)
same,"activity change, negative = inhibition",[1]; at 45.9 µM (top of the series),-0.162%
CN(C)Cc1ccc(-c2cnn3c(-c4cccc(NC(=O)c5cccc(C(F)(F)F)c5)c4)ccnc23)cc1,Potency,Es-2,inactive
same,Potency,HeLa,inactive
same,Potency,PA-1,inactive
same,Potency,Tov-21-G,inactive
same,Potency,Tov112D,inactive
O=C(Nc1ccccc1Cl)c1cnc2ccc(C3CCNCC3)cn12,Potency,HeLa,inactive
same,Potency,Hek293T,inactive
same,Potency,OV90,7.94 µM (active)
same,Potency,PA-1,0.891 µM (active)
same,Potency,Tov-21-G,1.58 µM (active)
same,Potency,Tov112D,inactive
